{"source": "PubChem BioAssay (NCATS)", "note": "Inconclusive results are not listed. Activity calls are given as the source filed them. Calls follow the shape of the dose curve; as a rule, active = well fitted inhibition curve with a large enough effect; inconclusive = small, poorly fitted or top-dose-only effect; inactive = no such curve, though single readings can be large or run the other way.", "data": [{"experiment": "Primary qHTS for inhibitors of nuclear receptor binding SET domain protein 2 (NSD2) in an RCH-ACV wild type WT cells (2C) (AID 1645877); also: nearly all actives have a fitted effect of over 70% in size; as to activity change, negative = cell killing: % is scaled to controls: 0 for no effect and ±100 for the full control effect", "details": "RCH-ACV NSD2 WT (2C) viability, CellTiter-Glo, 72 h; series mostly up to 44.9 µM; activity change, negative = cell killing: at the top concentration", "values": [{"molecule": "CC1CCC2C(C)(C)CC(C)(CO)C2(O)C1C(=O)O", "note": "(configuration not stated)", "activity change, negative = cell killing": "-6.58% (inactive)"}, {"molecule": "O=C(OCc1cccc(O)c1O[C@@H]1O[C@H](CO)[C@@H](O)[C@H](O)[C@H]1O)C1(O)C(=O)C2C=CC1C1C=CC(=O)C(O)(C(=O)OCc3cccc(O)c3O[C@@H]3O[C@H](CO)[C@@H](O)[C@H](O)[C@H]3O)C21", "note": "(some centres not stated)", "activity change, negative = cell killing": "-22.5% [at 9.23 µM] (inactive)"}, {"molecule": "CC1=C2[C@@H]([C@H](C)CC[C@H]2/C=C(\\C)C(=O)O)[C@H](O)C1", "activity change, negative = cell killing": "-7.41% (inactive)"}, {"molecule": "CCC[C@@H]1C[C@@H](C(=O)N[C@@H]([C@H]2O[C@H](SC)[C@H](O)[C@@H](O)[C@@H]2O)[C@@H](C)O)N(C)C1", "activity change, negative = cell killing": "-4.35% (inactive)"}, {"molecule": "Cc1c(N2C(=O)c3ccc(C(=O)O)cc3C2=O)c(=O)n(-c2ccccc2)n1C", "outcome": "inactive"}, {"molecule": "CC(C)CNC(=O)/C=C/CCCCc1ccc2c(c1)OCO2", "activity change, negative = cell killing": "3.35% (inactive)"}, {"molecule": "C[C@@H]1C(=O)O[C@H]2CC34[C@H]5C[C@@H](C(C)(C)C)C36[C@@H](OC(=O)[C@@H]6O)OC4(C(=O)O5)[C@]21O", "note": "(some centres not stated)", "outcome": "inactive"}]}]}
